KB-3-1 tox: KB-3-1 parental cell cytotoxicity; KB-3-1 viability, CellTiter-Glo ATP luminescence, 72 h; Potency, µM (highest dose often 46.1 µM), hits mostly cytotoxic; 400,000 tested, 1.4% active; note: potency is the fitted concentration of half-maximal effect; nearly all actives have a fitted effect of over 60% in size
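KB-3-1 cells, DMEM (no phenol red) + 10% FBS; compound by pin transfer, 72 h, 37 °C. Readout: CellTiter-Glo luminescence after 10 min. Data normalized, curve-fitted.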
A549 viability: counter-screen for Nrf2 inhibitors: cytotoxicity in A549 cells. A549 ARE-Fluc cells, CellTiter-Fluor viability, 18-24 h. Potency, µM (doses to about 46 µM), for the others: at the top dose activity change, negative = cytotoxicity, most hits filed as inhibitors. 390,000 tested, 0.16% active. AID 504648; note: potency is the fitted concentration of half-maximal effect
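A549 ARE_Fluc cells in 5% FBS OPTI-MEM were exposed to compounds in concentration-response for 18-24 h at 37 deg C. Viability was read by CellTiter-Fluor fluorescence (Ex 405/Em 525) after 30 min, before the luciferase read.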
KB-V1 MDR tox: kills drug-selected multidrug resistant KB-V1 cells | Potency, µM (top dose mostly 46.1 µM), actives largely listed as cytotoxic | KB-V1 MDR cells viability, CellTiter-Glo, 72 h | 400,000 tested, 3.4% active; note: potency is the fitted concentration of half-maximal effect; nearly all actives have a fitted effect of over 60% in size
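Potencies derive from concentration-effect curves fitted to normalized luminescence (CellTiter-Glo) of KB-V1 cells treated for 72 h at 37 degrees C in phenol-red-free DMEM containing 10% FBS.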
Nrf2 block: blocks Nrf2 signaling; 360,000 tested, 2.1% active; Potency, µM (doses to about 46 µM), without a hit: top-dose activity change, negative = inhibition, usual class: inhibitors; AID 504444; A549 ARE-Fluc reporter, luciferase luminescence, 18-24 h; note: potency is the fitted concentration of half-maximal effect; nearly all actives have a fitted effect of over 60% in size
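Concentration-response testing used A549 ARE_Fluc cells at 5000 cells/well. Following an 18-24 h compound incubation, viability was read by fluorescence (Ex 405/Em 525) and luciferase output by luminescence.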
PI4K2A inh: blocks human PI4K2A kinase activity; purified PI4K2A, ADP-Glo luminescence, 1 h; stronger effect = lower value; 420,000 tested, 0.13% active; activity change, negative = inhibition, % at 76.9 µM; AID 1346378; in the data active = activity change below about -50%; inconclusive = mostly about -30% to -49%;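 note: -100% = wells without enzyme as full effect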
Target sequence (Q9BTU6 whole entry, looked up): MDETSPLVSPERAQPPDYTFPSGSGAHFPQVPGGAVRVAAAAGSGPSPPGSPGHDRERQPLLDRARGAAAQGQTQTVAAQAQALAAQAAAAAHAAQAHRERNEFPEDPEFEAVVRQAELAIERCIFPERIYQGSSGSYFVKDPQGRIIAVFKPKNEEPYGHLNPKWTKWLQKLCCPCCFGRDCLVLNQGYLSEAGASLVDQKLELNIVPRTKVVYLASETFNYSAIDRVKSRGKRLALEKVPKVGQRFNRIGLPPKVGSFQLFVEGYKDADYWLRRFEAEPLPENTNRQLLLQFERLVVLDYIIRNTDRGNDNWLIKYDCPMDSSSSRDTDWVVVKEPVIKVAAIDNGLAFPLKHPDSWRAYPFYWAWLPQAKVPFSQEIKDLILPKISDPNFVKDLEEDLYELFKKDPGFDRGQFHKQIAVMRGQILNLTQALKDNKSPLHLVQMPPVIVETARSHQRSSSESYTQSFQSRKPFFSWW
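In this quantitative HTS, ADP production by PI4K2A was quantified luminescently after 1 h at ambient temperature; 100 microM adenosine served as plate-quality control.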
Giardia killer: Giardia lamblia killing; 340,000 tested, 0.15% active; activity change, % at 7.66 µM, hits read low; Giardia lamblia trophozoite viability; AID 540267; in the data active = activity change below about -80%; inconclusive = between about -30% and that limit;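 note: parasites exposed to compound for two days anaerobically before the ATP read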
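Compounds were tested on trophozoites seeded at 100 cells/well and held 48 hrs at 37 deg C anaerobically. An ATP-based luminescent kit measured the remaining live cells.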
* hit, by the source's call; i = inactive; ? = inconclusive; / = not tested or not shown; [ ] = another dose, or the depositor's remark. Only some compounds are listed: those with a hit (about 5.7% of all), similar ones and a draw of the others. Unless noted, calls come from the whole dose curve; as a rule, active = well fitted curve in the direction sought with a large enough effect; inconclusive = small, poorly fitted or top-dose-only effect, or another doubt; inactive = no such curve, though single readings can be large; an effect the other way counts as inactive or inconclusive. Unless noted, % is set by controls: 0 for no effect and ±100 for the full control effect.

SMILES	KB-3-1 tox	A549 viability	KB-V1 MDR tox	Nrf2 block	PI4K2A inh	Giardia killer
CC1CCN(C(=O)C2COc3ccccc3C2)CC1 (stereo not drawn)	i	14%	?	/	3	/
C=CCN1C(=O)S/C(=C/c2ccsc2)C1=O	i	-8%	?	11%	3	6
CC(=O)N(c1onc(C)c1C)S(=O)(=O)c1ccc(N)cc1	/	/	/	/	0	/
COc1ccc(N2CC(C(=O)Nc3ccccc3N3CCCC3)CC2=O)c(OC)c1 (stereo not drawn)	7.3µM*	-1%	?	9%	-5	-6
O=C(c1ccc2c3n(nc2c1)-c1ccccc1CO3)N1CCCCC1	9.2µM*	-5%	10µM*	?	?	?
COc1nc(OC)nc(N2CCC(C(=O)NCc3cccc(OC)c3OC)CC2)n1	/	/	/	/	5	/
Cc1ccc(NS(=O)(=O)c2ccc(C)c(NC(=O)COc3ccccc3)c2)c(C)c1	i	-4%	21µM*	-14%	2	-3
COc1ccc(-n2cnc3c(c2=N)C(c2cccc(OC)c2)c2c(ccc4ccccc24)O3)cc1 (stereo not drawn)	/	-4%	/	?	/	/
COc1ccc(C(=O)COC(=O)C(CC(C)C)N2C(=O)c3ccccc3C2=O)cc1 (stereo not drawn)	i	-16%	8.2µM*	?	2	-10
COC(=O)c1cc(NC(=O)Nc2cccc(Cl)c2)ccc1Cl	i	-25%	23µM*	?	-3	-4
Oc1ccc(Cl)cc1N=Cc1sc2ccccc2c1Cl	?	-3%	i	?	5	5
COC1=C[C@H](C(=O)NCCOC(C)=O)[C@H](C)[C@@H](c2ccccc2)CC1=O	/	/	/	/	1	/
C=C(c1ccc2nc(NC(=O)OC)[nH]c2c1)c1cccs1	?	?	0.65µM*	?	10	-5
O=S(=O)(NC1CC1)c1ccc(S(=O)(=O)N2CCCC(c3nc(-c4cccnc4)no3)C2)cc1 (stereo not drawn)	i	-2%	8.2µM*	?	-4	1
COc1ccc(/C=C/C(=O)c2ccc3ccccc3c2O)cc1CN1CCOCC1	i	-3%	i	-15%	-1	-11
Cc1cccc(C)c1N1CCN(C(=O)Nc2ccc3c(c2)OCCO3)CC1	i	-4%	4.6µM*	-36%	-1	-19
O=C(Nc1nc2ncccn2c1-c1ccccc1)c1ccccc1	/	/	/	/	2	/
CC[n+]1c(C=C2C=C(C)OC(C)=C2)sc2ccccc21	?	2.9µM*	?	0.73µM*	0	7
CCCC1CCC2(CC1)CCC2OC(=S)Nc1cccc(Cl)c1 (stereo not drawn)	/	/	/	/	8	/
CCOC(=O)c1csc(NC(=O)c2ccc(S(=O)(=O)N(C)C)cc2)n1	i	-1%	21µM*	?	-1	2
O=C(NCc1ccc2c(c1)OCO2)c1ccc(Cl)c(S(=O)(=O)NCc2ccccc2)c1	i	-1%	23µM*	7%	0	-9
Cc1ccc(-n2nc3c(=O)n(C(C)C(=O)NCc4ccc(Cl)cc4)nc(C)c3c2C)cc1 (stereo not drawn)	8.2µM*	-19%	i	10µM*	8	2
O=Cc1ccc(/C=C2\C=Cc3ccccc32)cc1	?	/	i	/	/	/
CCC(=O)N(Cc1ccc(C)cc1)Cc1cc2cc3c(cc2[nH]c1=O)OCO3	i	-5%	12µM*	/	1	13
CCOc1ccc(S(=O)(=O)Nc2cccc(C(=O)N3CCN(c4ccccc4O)CC3)c2)cc1	i	-18%	21µM*	?	-4	13
SMILES	KB-3-1 tox	A549 viability	KB-V1 MDR tox	Nrf2 block	PI4K2A inh	Giardia killer
COC(=O)c1c(-c2ccncc2)csc1NC(=O)c1ccoc1C	?	8%	6.5µM*	/	2	-4
COc1ccc(CNC(=O)c2sc3nc4n(c(=O)c3c2C)CCCCC4)cc1	i	11%	i	0%	-2	/
CCCCOCCCNC(=O)C[C@@H]1C(=O)N(CCc2ccc(Cl)cc2)C2=CCCC[C@]21C(=O)OCC	/	/	/	/	4	/
CCOc1cc(/C=N/NC(=O)c2ccc(CN3CCOCC3)cc2)ccc1OCc1ccccc1	?	-2%	2.3µM*	?	1	10
Cc1ccccc1-c1noc(-c2ccc(NCc3ccco3)c([N+](=O)[O-])c2)n1	i	9%	?	-5%	-4	/
Cc1cc(Cl)ccc1OCC(=O)N1CCC(c2nc3ccccc3o2)CC1	/	-2%	/	?	-5	/
O=C(c1cccc(C(F)(F)F)c1)N1CCC(O)(CS(=O)(=O)Cc2ccccc2Cl)CC1	i	-5%	16µM*	-1%	6	28
COc1ccc(N2CCN(C(=O)C3CCN(S(=O)(=O)c4cn(C)cn4)CC3)CC2)cc1	/	3%	/	/	3	/
CCCNC(=O)c1c(NC(=O)c2ccccc2F)sc2c1CCCCC2	i	9%	i	10%	1	/
O=C(NC1=NCCS1)c1ccc(Cl)c(S(=O)(=O)N2CCc3ccccc32)c1	?	1%	13µM*	?	-9	-20
CCCOc1ccc(C2C(=O)N(C3CCC(C)CC3)CC(=O)N2Cc2cccc(OC)c2)cc1OC (stereo not drawn)	/	5%	/	/	-7	/
N#Cc1nc(NCC(F)F)c2ncn(-c3cccc(Cl)c3)c2n1	/	?	/	21µM*	/	/
CN(C)S(=O)(=O)Oc1cccc(C(=O)Nc2ccc(Cl)cc2)c1	9.2µM*	?	i	?	2	8
O=C(Nc1cccc(Cl)c1)Nc1ccc(Br)cc1F	16µM*	?	21µM*	?	8	12
CC1(C)CC(=O)C2=C(C1)NC(Nc1nc3ccccc3o1)=NC2c1ccccc1 (stereo not drawn)	i	-3%	i	4%	/	-14
COc1ccc(CCNC(=S)Nc2ccccc2C)cc1	i	2%	i	/	5	-14
O=C1N2CCc3ccccc3C2CS(=O)(=O)N1CCc1ccccc1 (stereo not drawn)	/	/	/	/	-2	/
Cc1nc2ccc(S(=O)(=O)N(C)CC(=O)Nc3ccc(Br)c(C)c3)cc2s1	/	-2%	/	-12%	4	/
CS(=O)(=O)N[C@@H]1C[C@@H]2O[C@@H](CO)CC[C@@H]2O[C@@H]1CCc1ccc(-c2ccccc2F)cc1	/	/	/	/	-6	/
CCN1CCN(c2nc(Nc3ccccc3)nc(N)c2[N+](=O)[O-])CC1	i	-2%	i	6%	8	-6
